Records with an inconclusive call do not appear. The source made the active and inactive calls.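 How the source made its calls, unless noted: active means viability at or under a set limit in both replicates, limit being median viability minus 3 SD (cut at about 48% in these data, passing the limit was not always enough); inconclusive means at or under the limit in just one replicate; inactive means at or above the limit in both replicates.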
Assays:
[1] = Her2 expression decrease, cell viability multiplex – SKBR3 breast tumor cells, AlphaScreen, ATP viability, primary screen (AID 461;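 active means Her2 level under about 52% in both replicate screens, with viability over 70% of control, limit read from the data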;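 on Her2 level: lower value means less Her2 protein in the cells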;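 on viability: percent of carrier control wells set as 100% viability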); conditions: SKBR3 Her2 protein level, 18-24 h, measured here: SKBR3 viability, ATP luminescence, at 10 µM
[2] = biological target: Receptor tyrosine-protein kinase erbB-2 (Homo sapiens) (UniProt P04626); test: as above; conditions: 18-24 h, at 10 µM, stronger effect = lower value
Receptor tyrosine-protein kinase erbB-2 (Homo sapiens), sequence (P04626 whole entry, looked up): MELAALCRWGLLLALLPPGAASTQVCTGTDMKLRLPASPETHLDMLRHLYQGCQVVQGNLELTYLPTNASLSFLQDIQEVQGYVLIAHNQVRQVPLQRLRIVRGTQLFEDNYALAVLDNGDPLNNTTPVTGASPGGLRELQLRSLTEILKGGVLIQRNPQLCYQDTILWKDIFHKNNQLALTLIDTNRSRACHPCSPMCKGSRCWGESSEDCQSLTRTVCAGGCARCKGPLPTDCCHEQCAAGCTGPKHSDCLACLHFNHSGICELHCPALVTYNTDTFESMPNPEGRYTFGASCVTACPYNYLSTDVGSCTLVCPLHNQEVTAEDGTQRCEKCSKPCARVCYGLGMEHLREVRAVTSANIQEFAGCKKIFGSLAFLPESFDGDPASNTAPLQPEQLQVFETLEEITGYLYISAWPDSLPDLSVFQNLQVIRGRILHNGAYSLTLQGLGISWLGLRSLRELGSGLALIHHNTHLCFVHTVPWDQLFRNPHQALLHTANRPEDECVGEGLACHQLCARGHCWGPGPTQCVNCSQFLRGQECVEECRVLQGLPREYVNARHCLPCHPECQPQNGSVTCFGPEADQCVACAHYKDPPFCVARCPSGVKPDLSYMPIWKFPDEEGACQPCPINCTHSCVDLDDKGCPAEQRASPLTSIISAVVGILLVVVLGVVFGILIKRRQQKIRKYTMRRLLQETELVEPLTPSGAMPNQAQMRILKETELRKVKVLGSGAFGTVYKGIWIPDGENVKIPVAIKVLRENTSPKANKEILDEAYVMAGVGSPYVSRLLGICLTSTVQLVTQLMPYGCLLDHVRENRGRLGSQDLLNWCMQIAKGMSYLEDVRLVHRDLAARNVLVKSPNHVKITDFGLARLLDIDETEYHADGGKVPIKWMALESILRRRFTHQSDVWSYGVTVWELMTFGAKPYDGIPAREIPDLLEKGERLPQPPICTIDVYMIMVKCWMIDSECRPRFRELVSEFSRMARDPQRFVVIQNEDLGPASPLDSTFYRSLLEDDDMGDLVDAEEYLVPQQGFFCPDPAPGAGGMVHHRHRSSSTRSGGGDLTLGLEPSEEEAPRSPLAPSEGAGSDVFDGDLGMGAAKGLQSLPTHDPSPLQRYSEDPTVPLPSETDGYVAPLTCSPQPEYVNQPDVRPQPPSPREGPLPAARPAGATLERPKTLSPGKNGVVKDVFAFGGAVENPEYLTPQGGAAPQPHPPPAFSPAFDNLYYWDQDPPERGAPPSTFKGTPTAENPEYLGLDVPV

[3] = reduced viability of SK-BR-3 breast cancer cells – cell-based, 24 h, human, pilot screen (AID 572;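 active means viability at or below 10% of carrier control in both of two separate runs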;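 further: compound exposure lasted between 18 and 24 h rather than exactly 24 h; 100% = carrier-treated control wells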); conditions: SK-BR-3 viability, CellTiter-Glo luminescence, at 10 µM, stronger effect = lower value
[4] = HUVEC growth inhibition – cell-based, human, primary screen (AID 575;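 active means viability at or below 30% in both replicate assays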;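 further: 100% = median of untreated cell wells with 0.1% DMSO on each plate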); conditions: HUVEC proliferation, CellTiter-Glo luminescence, 72 h; at 10 µM; stronger effect = lower value
[5] = H69AR cell proliferation blockers – human, duplicate replicates, primary screen (AID 580); conditions: H69AR lung tumor cells viability, ATP luminescence, 72 h; at 10 µM; stronger effect = lower value;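 further: 100% = mean luminescence of untreated wells and 0% = no signal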
[6] = MRP1 drug-resistance reversers in H69AR cells – cell-based, doxorubicin co-treatment, pilot screen (AID 601;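 active means viability loss from added drug above about 55%, and viability with drug at most 40%, in both replicates, limit read from the data, passing the limit was not always enough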); conditions: CellTiter-Glo, 72 h, at 10 µM; for differential viability (reversal): stronger effect = higher value
[7] = yeast transport mutant growth inhibition pilot in 384-well plates, post-Golgi transport modulator project (AID 636; in the data active means inhibition above about 31%); conditions: absorbance 615 nm, about 18 h, stronger effect = higher value
[8] = growth suppression of yeast trafficking mutant, preliminary HTS, modulators of trafficking downstream of Golgi apparatus project, 1536-format plate, OD 615 nm (AID 637; in the data active means inhibition above about 30%); conditions: yeast transport mutant growth, absorbance 615 nm, 18 h; stronger effect = higher value
[9] = S. cerevisiae growth inhibition in permissive medium (OD615), pilot counter-assay for S. cerevisiae lifespan shortening project, permissive growth control (AID 705;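 active means growth inhibition above 25% in both replicates, a cutoff set 3 SD above the mean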); conditions: OD615, 24 h, at 10 µM, stronger effect = higher value
[10] = S. cerevisiae growth inhibition in restrictive medium, OD615, pilot screen, restrictive growth control, yeast lifespan reduction project (AID 706;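 active means growth inhibition above a set limit, 3 SD over mean compound inhibition, in both replicates, cut at about 43% in these data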;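 further: modified DeaD lifespan yeast strain shifted to restrictive glucose medium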); conditions: OD615, 48 h, at 10 µM, stronger effect = higher value
[11] = doxorubicin toxicity protection in MRP-1 cells – H69AR cells, CellTiter-Glo, duplicate, MRP-1 activator project, pilot screen (AID 807;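 active means viability increase at or above a cutoff of the median across tested compounds plus 3 SD, cut at about 8.5% in these data, passing the limit was not always enough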;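 further: compound pretreatment 18-22 h then 72 h combined with doxorubicin; 0% = doxorubicin alone and 100% = vehicle without doxorubicin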); conditions: H69AR viability with doxorubicin, CellTiter-Glo luminescence; at 10 µM; stronger effect = higher value
[12] = viability of HCT116 without oncogenic beta-catenin – human colon tumor cells, pilot screen (AID 823;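 active means cell viability at or below a set limit in both duplicate runs, the limit being the all-compound median minus 4 SD, cut at about 23% in these data, passing the limit was not always enough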;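 further: 0% = wells killed by 20 µM Hyamine and 100% = untreated DMSO cell wells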); conditions: HCT116 beta-catenin knockout viability, CellTiter-Glo, 60 h; at 10 µM; stronger effect = lower value
[13] = viability of PTEN-null HCT116 cells – cell-based, HCT116 clonal line, CellTiter-Glo, pilot screen (AID 824;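 active means viability at or below 27.92% in each of two runs, the all-compound median minus 4 SD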;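 further: 0% = 20 µM Hyamine control and 100% = vehicle cell control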); conditions: HCT116 PTEN-deleted viability, 60 h, at 10 µM, stronger effect = lower value
[14] = RAM pathway blockade in budding yeast – dse1pr::URA3 reporter, 5-FOA selection, pilot screen (AID 869;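 active means inhibition over a set limit, the all-compound mean plus 3 SD, in both replicate runs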;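 further: 0% = DMSO wells with no growth and 100% = 10 µM 1-NA-PP1 with full growth; RAM network block rescues cells from 5-FOA so hits raise OD615 growth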); conditions: S. cerevisiae dse1pr::URA3 5-FOA growth, OD615, 2 d; at 10 µM; stronger effect = higher value; strain carries analog-sensitive mutant Cbk1 kinase
[15] = RAM signaling pathway blockade in yeast – S. cerevisiae, Pdr1DBD-CYC8 efflux-inhibited sensitized strain, primary screen (AID 1298;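 active means RAM network inhibition above 8.4% in each of two replicates, 3 SD over the compound average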;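 further: 0% = DMSO untreated cells without growth and 100% = 10 µM 1-NA-PP1 full growth; higher means more yeast growth rescued from 5-FOA killing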); conditions: S. cerevisiae cbk1-as DSE1-URA3 strain, 5-FOA growth OD615, 2 d; at 50 µM; stronger effect = higher value
[16] = H69AR cells + 2 uM doxorubicin, measured here: viability with 2 uM doxorubicin, stronger effect = lower value
[17] = H69AR cells, compound alone cytotoxicity

| SMILES | viability [1] [%] | Her2 level [2] | viability [3] | viability [4] | viability [5] | differential viability (reversal) ([6]; H69AR cells + 2 uM doxorubicin) | viability [6, 16] [%] | viability [6, 17] [%] | inhibition [7] | inhibition [8] | growth inhibition [9] | growth inhibition [10] | viability increase [11] | viability [12] | viability [13] | inhibition [14] | RAM network inhibition [15] |
| --- | --- | --- | --- | --- | --- | --- | --- | --- | --- | --- | --- | --- | --- | --- | --- | --- | --- |
| COC(=O)Cc1cc(=O)[nH]c(Nc2nc3ccccc3o2)n1 | 104 | 99.5% (inactive) | 104% (inactive) | 74.6% (inactive) | 78.3% (inactive) | 8.41% (inactive) | 69.8 | 78.3 | -1.03% (inactive) | -3.33% (inactive) | 3.62% (inactive) | 1.2% (inactive) | -2.4% (inactive) | 102% (inactive) | 97.9% (inactive) | 1.03% (inactive) | 5.31% (inactive) |
| COc1cccc(NC(=O)c2ccco2)c1 | 99 | 116% (inactive) | 99% (inactive) | 94.5% (inactive) | 94.9% (inactive) | 7.72% (inactive) | 87.2 | 94.9 | -3.38% (inactive) | -4.33% (inactive) | -0.175% (inactive) | 6.41% (inactive) | -4.31% (inactive) | 107% (inactive) | 98.7% (inactive) | 0.235% (inactive) | -0.82% (inactive) |
| O=C(Cn1ncc2c(=O)oc3ccccc3c21)NCCCN1CCCC1=O | 86.5 | 106% (inactive) | 86.5% (inactive) | 93.1% (inactive) | 101% (inactive) | 16.6% (inactive) | 84.4 | 101 | 1.79% (inactive) | -3% (inactive) | 1.48% (inactive) | -6.73% (inactive) | -0.08% (inactive) | 101% (inactive) | 113% (inactive) | 1.86% (inactive) | 3.58% (inactive) |
| O=C(c1cccc(F)c1)N1CCc2ccccc21 | 96.5 | 80% (inactive) | 96.5% (inactive) | 91.2% (inactive) | 98.9% (inactive) | 3.25% (inactive) | 95.6 | 98.9 | -5.14% (inactive) | 0.98% (inactive) | -19.5% (inactive) | -20.4% (inactive) | -5.03% (inactive) | 86.3% (inactive) | 96% (inactive) | 0.88% (inactive) | 2.7% (inactive) |
| Cc1cc(C)c(C(=O)Nc2ccc(S(=O)(=O)Nc3onc(C)c3C)cc2)c(C)c1 | 110 | 100% (inactive) | 110% (inactive) | 79.5% (inactive) | 93.4% (inactive) | 6.5% (inactive) | 86.9 | 93.4 | -6.27% (inactive) | -1.48% (inactive) | -15% (inactive) | -9.75% (inactive) | 2.97% (inactive) | 93.3% (inactive) | 95.3% (inactive) | 2.68% (inactive) | 10.4% (inactive) |
| Cc1cc(C(N)=O)c2cc(Br)ccc2n1 | 95.5 | 95.5% (inactive) | 95.5% (inactive) | 109% (inactive) | 91.2% (inactive) | 8% (inactive) | 83.2 | 91.2 | -1.35% (inactive) | 0.49% (inactive) | -1.99% (inactive) | -7.49% (inactive) | -2.23% (inactive) | 98.3% (inactive) | 96.5% (inactive) | 0.94% (inactive) | 0.89% (inactive) |
| Cc1cc(NS(=O)(=O)c2ccccc2)no1 | 114 | 115% (inactive) | 114% (inactive) | 94.5% (inactive) | 90.7% (inactive) | -1.04% (inactive) | 91.7 | 90.7 | -5.33% (inactive) | 2.83% (inactive) | -14.5% (inactive) | -6.42% (inactive) | 0.56% (inactive) | 99.9% (inactive) | 98.5% (inactive) | 1.86% (inactive) | 5.41% (inactive) |
| Nc1cc(N)cc(-c2nc3ccccc3o2)c1 | 100 | 106% (inactive) | 100% (inactive) | 87.3% (inactive) | 93.7% (inactive) | 19.1% (inactive) | 74.7 | 93.7 | -2.4% (inactive) | 3.17% (inactive) | 1.61% (inactive) | 6.39% (inactive) | -0.39% (inactive) | 100% (inactive) | 95.4% (inactive) | 2.14% (inactive) | 0.61% (inactive) |
| COC(=O)C(C#N)C(=C1C(=O)CC(C)(C)CC1=O)c1ccc(O)cc1 (stereo not given) | 90 | 92.5% (inactive) | 90% (inactive) | 96.5% (inactive) | 92% (inactive) | -3.63% (inactive) | 95.6 | 92 | 0.9% (inactive) | -1.17% (inactive) | -1.85% (inactive) | 0.91% (inactive) | 0.99% (inactive) | 97.5% (inactive) | 101% (inactive) | 1.16% (inactive) | 2.01% (inactive) |
| CCOC(=O)N1CCC(NC(=O)Cn2c3c(c(-c4ccccc4Cl)cc2=O)CCC3)CC1 | 94.5 | 92.5% (inactive) | 94.5% (inactive) | 123% (inactive) | 89.7% (inactive) | 0.145% (inactive) | 89.6 | 89.7 | -6.67% (inactive) | -1.67% (inactive) | -9.94% (inactive) | -0.355% (inactive) | -0.33% (inactive) | 88.8% (inactive) | 91.9% (inactive) | 2.06% (inactive) | 4.05% (inactive) |
